Assay outcomes deposited in PubChem by several laboratories.
TIM10 inh – growth inhibitors of isogenic TIM10 control yeast, primary screen, counter-screen for tim10-1 yeast inhibitor project, luminescence, uHTS | hit rate 1.4% among 330,000 | S. cerevisiae TIM10 strain growth, BacTiter-Glo luminescence, 24 h | inhibition, % at 10 µM;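 active means inhibition of 40% or more at the single tested concentration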;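 further: wild-type TIM10 isogenic control strain grown at permissive 25 °C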
SKKanGAS inh – S. pyogenes SKKanGAS growth inhibitors in kanamycin, primary screen, streptokinase expression inhibitor project, SKKanGAS strain, BacTiter-Glo luminescence. hit rate 1.3% among 300,000. inhibition, % at 7.5 µM. 6 h;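 active means mean replicate score, as percent of positive control median, at least 50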;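 further: strain carries kanamycin resistance gene driven by streptokinase promoter and grows in 40 µg/ml kanamycin; loss of luminescence reflects streptokinase promoter inhibition or plain growth inhibition; 0% = median of DMSO wells and 100% = positive control at its reference dose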
tim10-1 inh – growth inhibitors of tim10-1 mutant yeast, primary screen, luminescence, uHTS; S. cerevisiae tim10-1 ts strain growth, BacTiter-Glo, 24 h; inhibition, % at 20 µM; hit rate 2.2% among 330,000; AID 463190, 2010;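 active means inhibition of at least 40%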;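 further: mutant grown at 25 °C; 0% = DMSO wells with yeast and 100% = wells holding no yeast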
tim23-1 inh – growth inhibitors of tim23-1 mutant yeast, primary screen, luminescence, uHTS | S. cerevisiae tim23-1 growth, BacTiter-Glo luminescence, 24 h | inhibition, % at 20 µM | hit rate 1.3% among 330,000;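 active means growth inhibition of the mutant yeast at or above 50%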;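 further: temperature-sensitive mutant grown at 25 °C; plate controls were DMSO-treated mutant yeast for no effect and medium wells lacking yeast for full effect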
PfHsp90 yeast 2 – growth inhibition of PfHsp90-expressing yeast, primary screen, antimalarial PfHsp90 inhibitor project, S. cerevisiae, BacTiter-Glo luminescence, single point, set 2; BacTiter-Glo ATP, 48 h; yeast lacking PDR1 and PDR3 efflux regulators; inhibition, % at 9.4 µM; hit rate 0.32% among 310,000; AID 504621, 2011;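 active means every replicate shows inhibition above about 80%, whatever the replicate mean, limit read from the data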;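 further: 0% = DMSO neutral controls and 100% = 20 µM radicicol positive controls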
NALP3 yeast inh – NALP3 inflammasome inhibitors in reconstituted yeast, primary screen, luminescence, uHTS | hit rate 0.39% among 330,000 | Yeast reconstituted NLRP3/ASC/caspase-1, beta-gal luminescence, 24 h | inhibition, % at 10 µM | AID 2825, 2010;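 active means inhibition of 50% or more; inactive means inhibition below 50%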;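 further: plate controls were induced DMSO wells for no effect and uninduced yeast grown without galactose for full effect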
NALP3 confirm – NALP3 inhibitors retested in yeast, confirmation, luminescence, single concentration | shares compounds with NALP3 yeast inh | yeast expressing human NALP3 | inhibition, % at 10 µM | hit rate 81% among 1,300 | AID 435006, 2010; in the data active means inhibition above about 48%
Casp1-ASC yeast – CASP1-PYCARD signaling inhibition in yeast, confirmatory test, counterassay for NLRP3 inhibitor program, one-dose | shares compounds with NALP3 yeast inh | inhibition, % at 10 µM | hit rate 66% among 1,000 | yeast expressing Caspase-1-ASC, luminescence counter screen
NALP3 yeast rt – NALP3 inhibitors in yeast, repeat test, confirmation, luminescence, single concentration, retest; shares compounds with NALP3 yeast inh; inhibition, % at 10 µM; hit rate 53% among 1,000; yeast expressing human NALP3, luminescence read-out
tim10-1 conf – growth inhibitors of tim10-1 mutant yeast, confirmation, single concentration, luminescence, S. cerevisiae; shares compounds with tim10-1 inh; S. cerevisiae tim10-1 ts strain growth, BacTiter-Glo, 24 h; inhibition, % at 20 µM; hit rate 56% among 7,400; AID 463213, 2010;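 active means inhibition of yeast growth at or above a set limit in either of two repeat tests at 20 µM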;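 further: tim10-1 mutant grown at permissive 25 °C to find synthetic lethal compounds; 0% = DMSO yeast wells and 100% = medium wells without yeast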
TIM10 conf – growth inhibitors of wild-type TIM10 yeast, confirmation, counter-screen for tim10-1 synthetic lethality project, single concentration, luminescence, S. cerevisiae. AID 463215, 2010. hit rate 63% among 4,600. inhibition, % at 10 µM. shares compounds with TIM10 inh. S. cerevisiae tim10 strain growth, BacTiter-Glo luminescence, 24 h;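 active means inhibition of yeast growth at or above a set limit in either of two replicates at 10 µM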;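 further: this counterscreen used the strain with wild-type TIM10; 0% = yeast with DMSO and 100% = medium wells lacking yeast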
tim23-1 conf – tim23-1 mutant yeast growth inhibitors, confirmation, luminescence, single concentration; shares compounds with tim23-1 inh; inhibition, % at 20 µM; S. cerevisiae tim23-1 growth, BacTiter-Glo luminescence, 24 h; hit rate 83% among 4,400; AID 463218, 2010;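 active means inhibition above about 39% in either of two replicate wells at 20 µM, limit read from the data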;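 further: temperature-sensitive tim23-1 mutant grown at 25 °C; 0% = DMSO wells with yeast and 100% = medium wells without yeast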
Numbers without * were called inactive. The list is not random: actives were taken first. Their share in the collection is about 4.5%. Unless noted, no stated cut-off is given here; in the data, active means inhibition above about 50%; inactive means the rest.

Results for Cn1c2ccccc2c(=O)c2c(=O)n(C3CCCCC3)c(-c3cccs3)nc21 ?
TIM10 inh: 34.0; SKKanGAS inh: 60.4*; tim10-1 inh: 43.4*; tim23-1 inh: 60.5*; PfHsp90 yeast 2: 12.7; NALP3 yeast inh: 58.3*; NALP3 confirm: 70.7*; Casp1-ASC yeast: 55.4*; NALP3 yeast rt: 52.0*; tim10-1 conf: 36.0*; tim23-1 conf: 69.2*

How did COc1ccc(/C=C/C(=O)c2ccc([N+](=O)[O-])o2)cc1OC do in these assays?
TIM10 inh: 95.7*; SKKanGAS inh: 66.9*; tim10-1 inh: 91.0*; tim23-1 inh: 90.1*; NALP3 yeast inh: 50.2*; NALP3 confirm: 53.8*; Casp1-ASC yeast: 80.0*; NALP3 yeast rt: 57.8*; tim10-1 conf: 88.8*; TIM10 conf: 98.2*; tim23-1 conf: 97.2*

Results for CCCn1c(SCC(=O)NCC(=O)Nc2ccc(F)c(F)c2F)nc2ccccc2c1=O ?
TIM10 inh: -0.3; tim10-1 inh: 2.1; tim23-1 inh: 8.7; NALP3 yeast inh: 11.5

How did O=C(CC(=O)c1c(F)cccc1Cl)c1ccccc1O do in these assays?
TIM10 inh: 7.5; SKKanGAS inh: 31.9; tim10-1 inh: 52.5*; tim23-1 inh: 62.6*; PfHsp90 yeast 2: -64.8; NALP3 yeast inh: 51.0*; NALP3 confirm: 70.0*; Casp1-ASC yeast: 60.9*; NALP3 yeast rt: 48.2; tim10-1 conf: 13.9; tim23-1 conf: 63.8*

How did Cc1ccc(SCc2c(-c3ccccc3)nn(C)c2Cl)cc1 do in these assays?
TIM10 inh: 2.3; SKKanGAS inh: 30.9; tim10-1 inh: 4.4; tim23-1 inh: 3.3; PfHsp90 yeast 2: -5.7; NALP3 yeast inh: 13.5

Results for COc1ccc(S(=O)(=O)N2CCN(c3nc(-c4cccnc4)nc4ccccc34)CC2)cc1 ?
TIM10 inh: 0.3; tim10-1 inh: 11.2; tim23-1 inh: 35.1; PfHsp90 yeast 2: -26.2; NALP3 yeast inh: 19.5

How did COC(=O)c1ccc2c(c1O)C(=O)c1ccccc1C2=O do in these assays?
TIM10 inh: 91.5*; SKKanGAS inh: 70.5*; tim10-1 inh: 80.0*; tim23-1 inh: 76.5*; PfHsp90 yeast 2: -102.3; NALP3 yeast inh: 53.8*; NALP3 confirm: 61.1*; Casp1-ASC yeast: 61.0*; NALP3 yeast rt: 51.9*; tim10-1 conf: 75.0*; TIM10 conf: 91.3*; tim23-1 conf: 81.9*

What do the screens show for `NC(=S)N/N=C/c1cccc(/C=N/NC(N)=S)c1`?
TIM10 inh: 12.8; SKKanGAS inh: -20.8; tim10-1 inh: -10.1; tim23-1 inh: -5.7; PfHsp90 yeast 2: -12.6; NALP3 yeast inh: 14.0

What do the screens show for `COc1ccc(-c2nnc3sc(-c4ccco4)nn23)cc1OC`?
TIM10 inh: -19.1; SKKanGAS inh: -2.6; tim10-1 inh: -2.0; tim23-1 inh: -23.9; PfHsp90 yeast 2: 24.9; NALP3 yeast inh: 13.7

What do the screens show for `CC(=Nc1cccc(O)c1)c1sc2ccccc2c1O`?
TIM10 inh: 17.6; SKKanGAS inh: -0.3; tim10-1 inh: 36.6; tim23-1 inh: 63.3*; PfHsp90 yeast 2: 9.8; NALP3 yeast inh: 52.3*; NALP3 confirm: 50.2*; Casp1-ASC yeast: 19.4; NALP3 yeast rt: 22.9; tim23-1 conf: 62.5*

What do the screens show for `COc1ccc2nc(NN=C(C)c3ccccn3)cc(C)c2c1`?
PfHsp90 yeast 2: -1.8

How did c1ccc(OCc2nnnn2-c2ccccc2)cc1 do in these assays?
TIM10 inh: -10.8; SKKanGAS inh: -4.4; tim10-1 inh: 27.5; tim23-1 inh: 13.4; PfHsp90 yeast 2: 0.0; NALP3 yeast inh: -104.7; NALP3 confirm: -66.3; Casp1-ASC yeast: -19.9; NALP3 yeast rt: -36.1

Results for CC(C)N=c1scc(-c2ccco2)n1/N=C/c1ccc(O)c(O)c1 ?
TIM10 inh: 33.8; tim10-1 inh: 47.1*; tim23-1 inh: 54.4*; PfHsp90 yeast 2: 8.8; NALP3 yeast inh: 37.1; tim10-1 conf: 19.1; tim23-1 conf: 60.0*

How did Cc1cc(C)c2[nH]c(C)c(CN3CCCCCC3)c(=O)c2c1 do in these assays?
TIM10 inh: -20.8; SKKanGAS inh: -4.6; tim10-1 inh: 10.9; tim23-1 inh: -7.1; PfHsp90 yeast 2: -28.9; NALP3 yeast inh: 12.6

How did O=C(Oc1cc(=O)oc2c1c(=O)n1c3c(cccc23)CC1)c1ccc(F)cc1 do in these assays?
TIM10 inh: 47.0*; SKKanGAS inh: 41.8; tim10-1 inh: 46.0*; tim23-1 inh: 70.8*; NALP3 yeast inh: 57.9*; NALP3 confirm: 73.8*; tim10-1 conf: 4.1; TIM10 conf: 30.9; tim23-1 conf: 53.4*

What do the screens show for `COc1cc(NC(=O)COC(=O)c2[nH]c(C)c(C(C)=O)c2C)cc(OC)c1`?
TIM10 inh: -12.7; tim10-1 inh: -9.3; tim23-1 inh: -7.8; PfHsp90 yeast 2: 0.0; NALP3 yeast inh: 17.5

How did COc1ccc(-c2cc(=O)c3ccccc3s2)cc1 do in these assays?
TIM10 inh: 41.8*; SKKanGAS inh: 20.1; tim10-1 inh: 28.7; tim23-1 inh: 51.6*; PfHsp90 yeast 2: 11.3; NALP3 yeast inh: 65.8*; NALP3 confirm: 66.2*; Casp1-ASC yeast: 54.2*; NALP3 yeast rt: 66.2*; TIM10 conf: 44.5*; tim23-1 conf: 54.0*

Results for C#CCOc1ccc2c3c(c(=O)oc2c1)CCCC3 ?
TIM10 inh: -0.2; SKKanGAS inh: 4.2; tim10-1 inh: 38.7; tim23-1 inh: 57.4*; PfHsp90 yeast 2: -8.0; NALP3 yeast inh: 59.0*; NALP3 confirm: 61.8*; Casp1-ASC yeast: 60.0*; NALP3 yeast rt: 35.3; tim23-1 conf: 49.8*
